SMILES strings stand for the structures. The panel holds about 83,000 compounds, 20% with a hit somewhere; the sample as a whole holds those more often.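 Cells were grown in 96-well plates and exposed to the test compound at a single concentration for 48 hours; results are reported as percent growth, with values below 10 considered active.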 Calls of active or inactive are those of the source.

The first experiment concerns HCT-116 colon. Briefly: NCI-60 one-dose screen, 48 h (100 = growth as untreated, 0 = no growth, -100 = all killed). Particulars: 10 µM unless noted.
With `CC1(C)N=C(N)N=C(N)N1c1ccc(CCCCc2ccc(S(=O)(=O)F)cc2)cc1`, the growth is 12.6% (inactive).

For the compound `Cc1ccc(C(=O)C2CN(C)CCC2(O)c2ccc(C)cc2)cc1` (centres undefined), the growth was 107% (inactive).

Take `O=S(=O)(O)c1ccc(-c2ccc([As](=O)(O)O)cc2)cc1`: the growth was 108% (inactive).

Regarding `O=C1NC(=O)C(CN2C(=O)C3(c4ccccc42)[C@H](Cl)C(=O)N3c2ccccc2)C(=O)N1` (some centres undefined), the growth is 79.9% (inactive).

As for `O=[N+]([O-])c1cc([N+](=O)[O-])c(Cl)c(Cl)c1Cl`, the growth is -53.9% (active).

Consider `C=CCC1(CC)C(=O)NC(=S)NC1=O`, for which the growth was 108% (inactive).

Consider `C/C(=N/OC(=O)N(C)C)c1ccc(Cl)cc1Cl`, for which the growth is 99.1% (inactive).

In the case of `CCC[CH2][Sn]([CH2]CCC)([CH2]CCC)[O]C(=O)CC`, the growth is -88.6% (active).

With `O=C(NCc1ccc([N+](=O)[O-])cc1)Nc1ccc(S(=O)(=O)F)cc1`, the growth is 82.2% (inactive).

With `n1nc(-c2nonc2-c2nn[nH]n2)n[nH]1`, the growth is 106% (inactive).

As for `CNC(=O)Oc1ccccc1-c1ccccc1`, the growth is 99% (inactive).

With `CC1(C)N=C(N)N=C(N)N1c1ccc(OCCCCOc2ccc(S(=O)(=O)F)cc2)c(Cl)c1`, the growth is 11.2% (inactive).

Turning to `CCCCOC(=O)c1ccccc1C(=O)O.CCCCOC(=O)c1ccccc1C(=O)O.[Cu+2]`, the growth is 102% (inactive).

Turning to `O=[N+]([O-])c1ccc2cnn(CSP(=S)(c3ccccc3)c3ccccc3)c2c1`, the growth was 42.4% (inactive).

Take `NC(=O)C(Cl)Cl`: the growth was 107% (inactive).

Regarding `CCN(CC)c1ccc(C=C2C(=O)NC(=S)NC2=O)cc1`, the growth is 93.9% (inactive).

For `Clc1ccc(SSC(Cl)(Cl)Cl)cc1`, the growth is 101% (inactive).

`[O]=[Sn]([CH]1CCCCC1)[CH]1CCCCC1`: the growth was -97.5% (active).

`ClCCN(CCCl)c1nc(Cl)c(C2CC(c3ccccc3)=NN2c2ccccc2)s1` (centres undefined): the growth was 78.3% (inactive).

Take `CC(=O)C1CCC2C3CC=C4CC(OC(=O)Cc5ccc(N(CCCl)CCCl)cc5)CCC4(C)C3CCC12C` (centres undefined): the growth is 93.7% (inactive).

Turning to `Cc1ccccc1O`, the growth was 103% (inactive).

Turning to `O=[N+]([O-])c1ccccc1N1CCNCC1`, the growth was 101% (inactive).

On to `CC(=O)Nc1ccc(C=C2C(=O)NC(=O)NC2=O)cc1`, for which the growth is 101% (inactive).

The test system of a further experiment is HCC-2998 colon. Described as above. Particulars: 10 µM unless noted.
Regarding `ClCCN(CCCl)C(c1ccccc1)c1ccc(Cl)cc1` (centres undefined), the growth is 68.6% (inactive).

Turning to `CCCCn1cc(C(=O)/C(C#N)=C/c2cc3ccccc3nc2Cl)c2cc(OC)ccc21`, the growth was 96.8% (inactive).

As for `CCCCNCCc1ccccn1`, the growth was 114% (inactive).

Consider `CC(=O)C1C(=O)N(C)C(=O)N(C)C1=O`, for which the growth is 112% (inactive).

Take `CC1(C)N=C(N)N=C(N)N1c1cccc(C(=O)Nc2cccc(S(=O)(=O)F)c2)c1`: the growth was 98.5% (inactive).

In the case of `NC(Cc1ccc2c(c1)OCO2)c1ccc2c(c1)OCO2` (centres undefined), the growth is 106% (inactive).

Regarding `CC1(C)N=C(N)N=C(N)N1c1ccc(CCCCc2ccc(S(=O)(=O)F)cc2)c(Cl)c1`, the growth was 35.5% (inactive).

As for `COc1ccc(C2=NN(c3ccccc3)C(c3sc(N(CCCl)CCCl)nc3Cl)C2)cc1` (centres undefined), the growth is 107% (inactive).

Regarding `N#CC1c2ccccc2C=CN1C(=O)c1ccc(N(CCCl)CCCl)cc1` (centres undefined), the growth is 101% (inactive).

For `CSc1ccccc1NP1(=O)OCC(C)([N+](=O)[O-])CO1` (centres undefined), the growth is 104% (inactive).

Take `Cc1ccc(N)cc1[As]=[As]c1cc(N)ccc1C` (centres undefined): the growth is -73.8% (active).

As to `C/C(=N/OC(=O)N(C)C)c1cc(Cl)ccc1Cl`, the growth is 102% (inactive).

As for `CCC(C)[C@H]1O[C@]2(C=C[C@@H]1C)C[C@@H]1C[C@@H](C/C=C(\C)[C@@H](OC3C[C@H](OC)C(O[C@H]4C[C@H](OC)[C@@H](O)[C@H](C)O4)[C@H](C)O3)[C@@H](C)/C=C/C=C3\CO[C@@H]4[C@H](O)C(C)=C[C@@H](C(=O)O1)[C@]34O)O2` (some centres undefined), the growth was -49% (active).

For `CC1(C)N=C(N)N=C(N)N1c1ccc(CCCCc2ccc(S(=O)(=O)F)cc2)cc1`, the growth was 45.3% (inactive).

`Cc1ccc(C(=O)C2CN(C)CCC2(O)c2ccc(C)cc2)cc1` (centres undefined): the growth was 98.3% (inactive).

Take `O=S(=O)(O)c1ccc(-c2ccc([As](=O)(O)O)cc2)cc1`: the growth is 105% (inactive).

With `O=C1NC(=O)C(CN2C(=O)C3(c4ccccc42)[C@H](Cl)C(=O)N3c2ccccc2)C(=O)N1` (some centres undefined), the growth is 83.9% (inactive).

`O=[N+]([O-])c1cc([N+](=O)[O-])c(Cl)c(Cl)c1Cl`: the growth is 78.8% (inactive).

For `C=CCC1(CC)C(=O)NC(=S)NC1=O`, the growth is 96.5% (inactive).

`O=C(NCc1ccc([N+](=O)[O-])cc1)Nc1ccc(S(=O)(=O)F)cc1`: the growth was 99.2% (inactive).

With `n1nc(-c2nonc2-c2nn[nH]n2)n[nH]1`, the growth was 106% (inactive).

For `CNC(=O)Oc1ccccc1-c1ccccc1`, the growth was 101% (inactive).

`CC1(C)N=C(N)N=C(N)N1c1ccc(OCCCCOc2ccc(S(=O)(=O)F)cc2)c(Cl)c1`: the growth is 32.4% (inactive).

As to `O=[N+]([O-])c1ccc2cnn(CSP(=S)(c3ccccc3)c3ccccc3)c2c1`, the growth was 89% (inactive).

As to `NC(=O)C(Cl)Cl`, the growth is 120% (inactive).

Consider `CCN(CC)c1ccc(C=C2C(=O)NC(=S)NC2=O)cc1`, for which the growth was 96.8% (inactive).

Consider `Clc1ccc(SSC(Cl)(Cl)Cl)cc1`, for which the growth is 110% (inactive).

Take `ClCCN(CCCl)c1nc(Cl)c(C2CC(c3ccccc3)=NN2c2ccccc2)s1` (centres undefined): the growth is 110% (inactive).

Consider `CC(=O)C1CCC2C3CC=C4CC(OC(=O)Cc5ccc(N(CCCl)CCCl)cc5)CCC4(C)C3CCC12C` (centres undefined), for which the growth was 93.7% (inactive).

For the compound `Cc1ccccc1O`, the growth is 99.4% (inactive).

For `CC(=O)Nc1ccc(C=C2C(=O)NC(=O)NC2=O)cc1`, the growth is 104% (inactive).

Values taken from PubChem BioAssay (NCI).
